From the supplement of paper PMC8726507

These compounds were tested on Plasmodium falciparum NF54-HGL (transmission to Anopheles stephensi) (assay: percentage of barcode signal found in uninfected mosquitoes (transmission-blocking activity); higher = stronger blocking of transmission to mosquito, active = 80 or more). Conditions: 10 µM; gametocyte preincubation time 24 h; readout time post-feed 8 days.
Procedure: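 The mixture was fed to Anopheles stephensi in 96-well plates as blood meals tagged with DNA-barcoded Asaia bacteria. Eight days later, mosquitoes were classed infected or uninfected by luminescence (mean + 5 SD of unfed controls). Barcodes were quantified by Luminex MagPlex-TAG in the pooled uninfected and infected Asaia cultures, background-corrected, and the score is % of barcode signal in uninfected mosquitoes = 100*Iu/(Iu+Ii).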
In the case of `O=C(Nc1nnc(-c2ccc(Cl)cc2)o1)c1cccc(C(F)(F)F)c1`, the “percentage of barcode signal found in uninfected mosquitoes” value (“percentage of barcode signal found” for short) is reported as -0.664% (inactive). `Cc1cccc(Cn2ccc(NC(=O)c3ccc4c(c3)OCO4)n2)c1` was tested, and the “percentage of barcode signal found” value was 42.9% (inactive). In the case of `CC(C)N=c1cc2n(-c3ccc(Cl)cc3)c3ccccc3nc-2cc1Nc1ccc(Cl)cc1`, the “percentage of barcode signal found” value is reported as 99.3% (active). `O=C(C1CCN(c2nnnn2-c2ccccc2)CC1)N1CCc2ccccc2C1` was tested, and the “percentage of barcode signal found” value was 46.7% (inactive). In the case of `COc1ccc(-c2nc(-c3cccc(NC(=O)Cc4ccc(F)cc4)c3)no2)cc1OC`, the “percentage of barcode signal found” value is reported as 5.39% (inactive). `CCc1nc2ccc(C(=O)NCc3ccc4c(c3)OCO4)cn2c1N(C)Cc1cccs1` was tested, and the “percentage of barcode signal found” value was 22.1% (inactive).

Same assay, conditions: 20 µM; gametocyte preincubation time 24 h; readout time post-feed 8 days
In the case of `COc1ccc(Cn2cnc3c(-c4ccco4)nc(Cl)nc32)cc1`, the “percentage of barcode signal found” value is reported as 21.6% (inactive). With `Cc1cc(OCC(=O)NCc2ccccc2)c2cc(Br)ccc2n1` the “percentage of barcode signal found” value was 0.13% (inactive). `OC[C@H]1O[C@@H](n2c3ccc(Cl)cc3c3c(-c4cc5ccccc5o4)ncnc32)C(O)[C@H]1O` (stereo partly specified) was tested, and the “percentage of barcode signal found” value was 8.88% (inactive). For `COc1cc(OC)cc(C(=O)NCC2Cc3cc(Cl)cc(-c4ccncc4)c3O2)c1` (stereo unspecified), the “percentage of barcode signal found” value was 1.01% (inactive). For `CC(=O)N1CCN(c2ccc(Oc3ccc(Cl)cc3O)cc2)CC1`, the “percentage of barcode signal found” value was 23.4% (inactive). In the case of `Cc1cccc(-c2nc(Nc3ccncn3)c3sccc3n2)n1`, the “percentage of barcode signal found” value is reported as 91.4% (active). For `COc1ccc(-c2nnc3ccc(-c4cccc(C(C)C)c4)cn23)cc1OC`, the “percentage of barcode signal found” value was 47.3% (inactive). For `CCc1ccc([C@@H]2C[C@H](C(F)(F)F)n3ncc(C(=O)NCc4ccc(OC)cc4)c3N2)cc1`, the “percentage of barcode signal found” value was 8.67% (inactive). For `Nc1ncc(-c2cn[nH]c2)cc1-c1nc2cc(Cl)cnc2[nH]1`, the “percentage of barcode signal found” value was 48.9% (inactive). With `Cc1cc(C)nc(-n2nc(C)cc2Nc2ccccc2)n1` the “percentage of barcode signal found” value was 80.5% (active). In the case of `c1cc(C2=NCCN2)cc(-c2cc(-c3ccc(C4=NCCN4)cc3)no2)c1`, the “percentage of barcode signal found” value is reported as 50% (inactive). In the case of `CCOC(=O)c1noc(N)c1-c1ccccc1`, the “percentage of barcode signal found” value is reported as 25.4% (inactive). `CCCCOC(=O)Nc1cc2nc(C3CCCCC3)[nH]c2cc1N1CCCC1` was tested, and the “percentage of barcode signal found” value was 33.9% (inactive). With `CC(C)n1nc(-c2cc3c(Cl)cccc3[nH]2)c2c(N)ncnc21` the “percentage of barcode signal found” value was 53.6% (inactive). In the case of `COc1ccc(C(=N)N)cc1-c1cn(-c2ccc(C(=N)N)cc2)nn1`, the “percentage of barcode signal found” value is reported as 2.56% (inactive).
